Measured values reported in PubChem BioAssay AID651699 (Sanford-Burnham Center for Chemical Genomics, 2012).
Among all 360,000 compounds or so, about 2,100 (0.58%) were called active. This is one part of a sample in which actives are shown more often than they occur. No stated cut-off is given here; in the data, active means inhibition above about 36%; inactive means the rest.

Target: NEDD8-conjugating enzyme Ubc12 (Homo sapiens) + NEDD8-activating enzyme E1 regulatory subunit (Homo sapiens) (UniProt P61081+Q13564)
Sequence (P61081 whole entry, looked up): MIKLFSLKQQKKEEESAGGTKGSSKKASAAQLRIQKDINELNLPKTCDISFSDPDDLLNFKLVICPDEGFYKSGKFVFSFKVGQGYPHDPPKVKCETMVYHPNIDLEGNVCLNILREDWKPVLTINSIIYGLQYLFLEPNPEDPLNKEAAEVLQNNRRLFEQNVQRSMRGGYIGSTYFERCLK
Sequence (Q13564 whole entry, looked up): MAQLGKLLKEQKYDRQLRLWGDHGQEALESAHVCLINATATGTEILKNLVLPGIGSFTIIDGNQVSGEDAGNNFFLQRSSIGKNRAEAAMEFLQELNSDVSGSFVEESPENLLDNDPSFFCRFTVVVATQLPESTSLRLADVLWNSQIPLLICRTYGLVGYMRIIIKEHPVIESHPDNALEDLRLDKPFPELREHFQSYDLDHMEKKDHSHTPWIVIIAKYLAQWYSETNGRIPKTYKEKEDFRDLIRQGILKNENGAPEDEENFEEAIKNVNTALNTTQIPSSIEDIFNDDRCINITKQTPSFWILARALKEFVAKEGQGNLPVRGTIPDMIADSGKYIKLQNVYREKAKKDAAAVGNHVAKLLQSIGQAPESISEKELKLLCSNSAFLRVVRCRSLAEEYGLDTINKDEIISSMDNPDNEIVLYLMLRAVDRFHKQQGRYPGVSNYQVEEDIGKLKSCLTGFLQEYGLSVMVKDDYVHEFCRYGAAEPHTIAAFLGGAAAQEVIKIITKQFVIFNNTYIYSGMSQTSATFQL
Assay: inhibitors of cullin neddylation, primary screen, biochemical, TR-FRET, uHTS, NAE and Ubc12 (AID 651699)
Conditions: at 25 µM, stronger effect = higher value

inhibition, inactive:
Cc1cccc(N)c1SC1CCCCC1O (configuration not stated) 6.45%
CCCCC(=O)N(C)c1c(CC)nc2c(OCc3ccc(Cl)cc3Cl)cccn12 8.51%
CC(C)=CCc1ccc(O)c(=O)cc1C(C)C 1.77%
O=C(CN1CCN(c2ccccc2O)CC1)NC(=O)NCc1ccccc1 1.32%
COc1ccc(-c2cc3c(c4c2ccn4C)C2CCC3C2)cn1 (configuration not stated) -50.3%
Cc1nn2c(=O)cc(COC(=O)c3ccc(NC(=O)C(C)(C)C)cc3)nc2s1 -2.19%
Cc1ccc(C2=NN(C(=O)COc3ncnc4ccccc34)C(c3ccco3)C2)cc1 (configuration not stated) -119%
Cc1noc(C)c1CCC(=O)O -7.17%
CC1CCC2CCCCC2N1C(=O)c1cc([N+](=O)[O-])cc([N+](=O)[O-])c1 (configuration not stated) -35.2%
O=C(NNC(=O)C1C2CCC(C2)C1C(=O)O)c1ccc(Cl)cc1 (configuration not stated) 2.72%
CC(C)c1ccc2oc(=O)cc(CN3CCN(Cc4ccccc4)CC3)c2c1 8.04%
CCOCCCNC(=O)C(NC(=O)CNC(=O)c1ccccc1)c1ccc(OC)cc1 (configuration not stated) 0.37%
CC(C)CN(C(=O)COC(=O)c1ccc(Cl)c(N)c1)c1c(N)n(Cc2ccccc2)c(=O)[nH]c1=O 30.6%
CCC(C)c1ccc(NC(=S)NCc2ccccn2)cc1 (configuration not stated) 3.21%
Cc1ccc(/C=C2\CCn3c2nc2cc(C(=O)O)ccc2c3=O)c(C)c1 31.9%
COc1ccc(CCN2C(=O)C3CC=C(C)CC3C2=O)cc1OC (configuration not stated) 1.1%
O=C(C[C@@H]1C/C=C\CCC(=O)OC[C@@H]2CCCN2C1=O)NCCO -13.4%
COc1ccc(NC(=O)CCC(=O)N2CCN(S(=O)(=O)c3ccc(C)cc3)CC2)c(OC)c1 2.78%
NC(=O)Cn1c(=O)oc2ccccc21 4.87%
CCOc1ccc(/C=N\NC(=O)c2c(C)nc3cc(C)ccn23)cc1 2.94%
O=C(N/N=C/c1ccsc1)c1cc(O)cc(O)c1 -1.8%
O=C(OCc1ccccc1)N1CCC2CC1c1cc(N3CCN(S(=O)(=O)c4cc(Cl)cc(Cl)c4)CC3)ccc12 (configuration not stated) 19.3%
COc1cccc(OC)c1C(=O)Nc1ccc(Cc2ccncc2)cc1 7.29%
NC(=O)CN1CCCC1c1ccc2c(c1)OCCO2 (configuration not stated) 0.21%
O=C(CSc1nnc(-c2ccncc2)n1C1CCCCC1)Nc1ccccc1 -3.98%
CCNC(=O)CN(c1ccc(C)cc1)S(=O)(=O)c1ccc(SC)cc1 -3.17%
COc1ccc(CCNC(=O)CCCCCNC(=O)N2CCn3c2nc2ccccc23)cc1OC 7.99%
Cc1sc2c(c1C)c(=O)n(-c1ccccc1)c1nncn21 -4.64%
Cc1ccc(NC(=O)CC2C(=O)N(Cc3ccccc3)C(=S)N2NC(=O)c2cccc(F)c2)c(C)c1 (configuration not stated) 2.05%
CC(=O)OCC(C)n1c(=O)c2ccccc2n1C(C)=O (configuration not stated) 16.7%
COc1ccc(C(=O)COC(=O)c2c(C)noc2C)cc1Cl -4.13%
Cc1cc(=O)[nH]c(SCc2ccc(Cl)cc2)n1 -1.58%
Cc1ccc(CSCC(=O)N(C)CC(=O)Nc2ccc(C)cc2)cc1 5.66%
Cc1cc2cc(CN(Cc3cccs3)Cc3nnnn3CC3CCCO3)c(=O)[nH]c2cc1C (configuration not stated) 4.8%
Clc1cccc(Cc2c(-c3cccc(Cl)c3)nc3ccc(Cl)cn23)c1 -36.7%
O=C(CN1C(=O)CC(c2ccccc2)=Nc2ccccc21)NC1CCCCC1 -13.9%
COc1c(C(C)C)oc2cc3oc(=O)ccc3cc12 36.1%
O=C1N[C@H](Cc2c[nH]c3ccccc23)COC(=O)[C@H](Cc2ccc(F)cc2)C/C=C\C[C@H]1CC(=O)N(CCO)Cc1ccccc1 -4.67%
Cc1noc(C)c1C(=O)OCC(=O)N1CCN(S(=O)(=O)c2ccc3ccccc3c2)CC1 -4.19%
COc1cccc(NC(=O)c2nn(-c3ccc(OC)cc3OC)c(=O)c3ccccc23)c1 -9.58%
Cc1cccc(CC(=O)Nc2c3c(nn2-c2cccc(Cl)c2)CS(=O)C3)c1 (configuration not stated) 4.67%
CC(=O)c1ccc(NC(=O)c2ccc(-n3cncn3)c([N+](=O)[O-])c2)cc1 -41.9%
CCOc1ccc(Cl)cc1-c1cc(C(=O)NCc2cccs2)[nH]n1 -0.82%
COc1ccccc1N1CCN(C(=O)C(=O)N/N=C/c2ccccc2F)CC1 -4.11%
COC(=O)c1ccc2c(c1)S(=O)(=O)NC(=NCCCN1CCOCC1)S2 -10.1%
CC1(C(=O)NS(=O)(=O)c2ccc(C#N)cc2)CCN1C(=O)CC1CCCC1 (configuration not stated) -3.86%
CCOC(=O)N1CCC(NC(=O)CN2C(=O)COc3ccc(C(C)(C)C)cc32)CC1 -0.68%
O=C(O)C1C2C=CC(C2)C1C(=O)NCc1ccccc1 (configuration not stated) -4.12%
CCOc1cc(/C=N/NC(=O)c2ccncc2)cc(Br)c1O -8.9%
O=C1c2cccc(OCC(=O)N3N=C(c4cccs4)CC3c3ccc(F)cc3)c2CCN1Cc1ccccc1 (configuration not stated) -25.8%
O=c1cc(CN2CCN(c3cccc(Cl)c3)CC2)c2cc3c(cc2o1)CCCC3 -45.2%
Cc1cc(C)c2cc(CN(Cc3cccs3)Cc3nnnn3CC3CCCO3)c(=O)[nH]c2c1 (configuration not stated) -8.71%
CC(=O)N(c1ccc2oc(=O)sc2c1)S(=O)(=O)c1ccc(C)cc1 0.47%
COc1ccc(Cl)cc1NC(=O)CN(C)C(=O)c1ccc2n[nH]nc2c1 7.09%
COc1cc2c(cc1CNC[C@H]1O[C@@H](n3cnc(C(N)=O)n3)[C@H](O)[C@@H]1O)OCO2 0.3%
COc1cc(NC(=O)CCNC(=O)Cn2ccc3ccccc3c2=O)cc(OC)c1OC 5.61%
CCN(CC(=O)Nc1c(F)cccc1F)C(=O)c1ccc(-c2ccccc2)cc1 4.05%
COc1ccc(CNC(=O)C(=O)N2CCC3(CC2)OCCN3S(=O)(=O)c2ccc(C)cc2)cc1 4.54%
O=C(c1ccc(Cl)s1)N(Cc1nnc(-c2ccccc2Cl)o1)C1CC1 12.9%
CCCCN(C=O)c1c(CC)nc2c(OCc3ccccc3C(=O)OC)cccn12 8.99%
COc1ccc(OC)c(/C=N/NC(=O)c2ccc[n+](CC(=O)c3ccccc3)c2)c1 -1.66%
O=C(CSc1ccc(/C=N/NC(=O)c2cccc(F)c2)o1)Nc1ccccc1 -3.46%
CCOc1ccc(NC(=O)c2ccc(CSc3nnnn3C)cc2)cc1 1.1%
CC(C)c1ccc(CC(=O)N2CCC2(C)C(=O)NS(=O)(=O)c2ccc(C(C)(C)C)cc2)cc1 (configuration not stated) -0.27%
O=C(Nc1ccc(-c2cscn2)cc1)C1CCCN(Cc2ccc(CO)o2)C1 (configuration not stated) 5.08%
CC(C)(C)NS(=O)(=O)CC12CCC(CC1=O)C2(C)C (configuration not stated) 4.11%
COc1ccccc1-c1cc(NC(C)=O)c2ncc(-c3ccc(F)cc3)n2c1 38.6%
O=S(=O)(c1cccc(Cn2nnc(-c3ccc(F)cc3)n2)c1)N1CCOCC1 -1.01%
CCOc1ccc2ccccc2c1/C=N/NC(=O)c1c(C)cc(C)[nH]c1=O -12.9%
CCN(CC)CCCN1C(=O)C(=O)/C(=C(/O)c2c(C)nc3ccccn23)C1c1ccc(C)o1 (configuration not stated) -7.73%
Cc1cc(C)c(C)c(S(=O)(=O)N2CCN(C(=O)c3ccc4c(=O)n5c(nc4c3)CCC5)CC2)c1C 20.1%
Cc1noc(C)c1COc1cccc(C(=O)Nc2cccnc2)c1 -1.48%
CCCCNc1nc2ccccc2nc1NS(=O)(=O)c1cccs1 19.1%

inhibition, active:
COCCNC(=O)Nc1ccc2nc(-c3ccco3)c(-c3ccco3)nc2c1 49.3%
O=C(Cn1cc(/C=N/NC(=O)c2cccc(C(F)(F)F)c2)c2ccccc21)Nc1ccc(F)cc1 44%
C=CCNC(=O)c1ccc2c3n(nc2c1)-c1ccc(C)cc1CO3 49.5%
CC(C)c1cc(C(=O)N/N=C/c2ccoc2)c(O)c(C(C)C)c1 49.1%
O=C1NC(c2ccncc2)Nc2sc3c(c21)CCCC3 (configuration not stated) 44.1%
S=c1[nH]nc(/C=C/c2ccccc2)o1 40.5%
CCOc1ccc2[nH]c(=O)c(CN(Cc3nnnn3Cc3ccccc3)CC3CCCO3)cc2c1 (configuration not stated) 48%
C[C@H](O)[C@@H]1C(=O)N2CCc3c([nH]c4ccccc34)[C@@H]2C[C@@H]1N(C)C(=O)Nc1ccc(F)cc1 50.2%
COc1cc2ccccc2cc1C(=O)Nc1ccncc1 42.2%
Cc1cc(C)c(C=NNc2nc3c([nH]2)c(=O)n(C)c(=O)n3C)c(C)c1 39.2%
c1ccc(-c2[nH]ncc2-c2nc3ccccc3[nH]2)cc1 44.3%
CN(C)c1ccnc2sc(C(=O)c3ccccc3)c(N)c12 42.8%
CN(C)c1ccc(/C=N/Nc2cc(N3CCOCC3)nc(N3CCOCC3)n2)cc1 53.4%
CCN(CC)c1ccc(/C=N/NC(=O)CNC(=O)c2cccs2)cc1 55.1%
O=C(NCCCO)c1cc2c([nH]c3ccccc32)c(-c2ccc(F)cc2)n1 44.3%
Cc1ccc(C)c(NC(=O)NNC(=O)c2ccc3ccccc3c2O)c1 41.2%
O=C(N/N=C/c1ccccc1O)C1CCCC1 44.9%
Cc1noc(C)c1C(=O)OCC(=O)/C=C1\N(C)c2ccccc2C1(C)C 43.7%
CCOC(=O)c1cnc2nc(SCc3ccccc3Cl)[nH]n2c1=O 36.4%
